Most compounds without a hit are left out; they make up all but 4.3% or so of the library.
Peg3 promoter = Peg3 promoter activity inhibition; HeLa PEG-Prom luciferase reporter, luminescence, overnight; inhibition, % at 20 µM; 1.7% of 360,000 active; AID 588405;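 active = inhibition of at least 50% at 20 µM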
CHOP inh = inhibitors of CHOP induction in ER stress response; inhibition, % at 10 µM; CHO-K1 CHOP-promoter luciferase, tunicamycin-induced, 15-18 h; AID 2732; 3.8% of 220,000 active;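 active = compounds that reduced the stress-induced luciferase reporter signal by more than about 70% of percent inhibition, limit read from the data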;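 note: 0% = tunicamycin plus vehicle and 100% = wells without tunicamycin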
CF NFkB block = blocks PAF-induced NF-kB reporter in cystic fibrosis cells; inhibition, % at 5 µM; KKLEB NF-kB-GFP reporter, GFP fluorescence overnight; 0.86% of 360,000 active;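 active = at least 50% inhibition at 5 µM, scaled per plate between neutral and stimulator controls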;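 note: PAF is a Pseudomonas aeruginosa culture filtrate used as stimulus; plate controls were PAF-stimulated DMSO wells for no effect and unstimulated DMSO wells for full effect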
KKLEB cytotox = CF airway cell cytotoxicity counter-screen. KKLEB CF airway cells viability, ATPlite luminescence, overnight; stronger effect = lower value; cells stimulated with P. aeruginosa culture filtrate. activity change (cytotoxicity), % at 5 µM. 0.36% of 360,000 active. AID 602141;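 active = corrected activity change at or below -50% at 5 µM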
TRPM1 prom inh = reduces MITF-dependent TRPM1 promoter luciferase signal; 0.83% of 330,000 active; SK-MEL-5 TRPM1 promoter luciferase, 24 h; inhibition, % at 12.5 µM;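 active = mean inhibition across replicates of 60% or more, whatever share of single replicates reaches that level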
HIF-2a block = blocks HIF-2a reporter activity; 0.72% of 360,000 active; inhibition, % at 18.8 µM; AID 624352; 786-0 RCC cells HIF-2a reporter, luciferase luminescence, overnight;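 active = inhibition of the luminescence signal of 40% or more relative to plate controls, in a single-dose primary screen at 18.75 µM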
Starred values were filed as active, the others as inactive; nt = no result shown.

SMILES	Peg3 promoter	CHOP inh	CF NFkB block	KKLEB cytotox	TRPM1 prom inh	HIF-2a block
Cc1cccc(C)c1C(O)c1ncc(-c2ccc(F)cc2)[nH]1 (configuration not stated)	-3	nt	-26	-1	nt	15
CCOc1cc(/C=N/NC(=O)Cn2nc([N+](=O)[O-])cc2C)cc(Br)c1OCc1ccccc1F	11	78*	6	-20	4	14
CCOC(=O)c1sc2nc3c(SCCC(=O)O)cc(C(=O)c4cc(OC)ccc4O)cn3c(=O)c2c1C	-25	102*	-9	-10	13	-20
CCc1ccc(OCc2nnc(NC(=O)c3cccs3)s2)cc1	8	72*	1	4	20	15
C[C@]12C=CC(=O)C=C1CC[C@@H]1[C@@H]2[C@@H](O)C[C@@]2(C)[C@H]1CC[C@]2(O)C(=O)CO	7	nt	73*	26	-17	24
Cc1ccc2nc(-c3ccc(NC(=S)NC(=O)C(C)C)cc3)sc2c1	-329	-57	-15	18	-101	-291
CCOc1cc(/C=C2/NC(=S)NC2=O)ccc1OCc1ccc([N+](=O)[O-])cc1	51*	30	26	-33	63*	14
COc1cc(/C=N/NC(N)=O)cc(Br)c1OCc1ccc(C)cc1	9	82*	6	-3	-6	7
O=C(O)c1ccccc1-c1nc2ccccc2[nH]1	-40	-18	-2	-3	-13	-28
C=CCOc1ccccc1CN(C(=O)CCl)c1ccc2c(c1)OCO2	-18	nt	92*	-85*	49	-14
CC[C@]12c3[nH]c4ccccc4c3CCN1C(=O)C(CC(=O)NCCCN(C)C)C[C@@H]2C(=O)N1CCN(C(=O)c2ccco2)CC1 (some centres not stated)	-3	nt	-24	11	-5	8
COc1ccccc1/C=C\C=N\n1c(-c2ccc(Cl)cc2)n[nH]c1=S	22	89*	0	11	-4	-17
CCCCNS(=O)(=O)c1ccc(NC(=O)C(Sc2ccccc2)c2ccccc2)cc1 (configuration not stated)	59*	36	1	5	1	9
O=C(CSc1nc(-c2ccccc2)cc(C(F)(F)F)n1)NCc1cccs1	32	82*	16	-5	-18	34
O=c1[nH]c(Cc2ccccc2)nc2scc(-c3ccccc3)c12	-20	80*	-18	8	-12	-27
Cc1sc2ncnc(N3CCC(C(=O)Nc4ccc(OC(F)F)c(Cl)c4)CC3)c2c1C	18	nt	10	-4	1	8
CC(=O)N1CCOc2ccc(S(=O)(=O)N3CCC(C(=O)NCc4ccc(Cl)cc4)CC3)cc21	-6	nt	8	-19	nt	7
COc1cc(Cl)ccc1OCc1cc(C(=O)N2CCN(C3CCCCC3)CC2)no1	-39	nt	-8	-9	nt	-87
O=[N+]([O-])c1cccc(-c2ccc(CN3CCCCC3)o2)c1	-25	nt	8	-13	0	-18
CC(=O)Oc1ccc(CC(C(=O)O)N2C(=O)c3ccccc3C2=O)cc1 (configuration not stated)	-9	nt	-2	5	5	-36
CN(C)C(=O)c1ccc(-c2cc3onc(-c4ccccc4)c3c(=O)n2C)cc1	-231	nt	6	-18	-64	-168
COc1ccc(/C=N/n2c(C)nc3ccccc3c2=O)cc1	-110	nt	-10	16	-32	-94
O=[N+]([O-])c1cc(CN2CCN(c3cccc(C(F)(F)F)c3)CC2)c2cccnc2c1O	nt	87*	nt	nt	38	nt
CC(C)NS(=O)(=O)c1ccc(CCC(=O)Nc2cc(Cl)ccc2Oc2ccccc2)cc1	29	50	6	-4	11	25
O=[N+]([O-])c1ccc2cn(C3OC(CO)C(O)C3O)nc2c1 (configuration not stated)	5	nt	-11	3	nt	15
Cc1cccc(NC(=O)C(=O)NNC(=O)c2ccc(C(C)(C)C)cc2)c1	0	nt	84*	-62*	-6	-16
CCn1c2ccc(OC)cc2c2nc3ccccc3nc21	nt	39	nt	nt	nt	nt
COP(=O)(OC)OC(C(=O)c1ccccc1)c1ccccc1 (configuration not stated)	nt	nt	nt	nt	nt	6

Assay outcomes from PubChem.
